# Experimental data reported in the supplement of paper PMC6555819.
# Key:
# Experiment in all cases: PBM binding z-score (relative to random genomic background probes); higher = stronger binding; sequences stand for … in GC…GCGATTGACAGCGTAGAATGAAGG
# [1] = system: RARb homodimer (NR concentration 270 nM)
# Method in brief: (§1)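 Binding z-scores were set against random background probes. The data came from custom Agilent 4×180K protein-binding microarrays carrying double-stranded probes with 34-nt variable regions, incubated 1 h with ligand-free nuclear receptor dimers. Partner-specific antibodies detected binding, and scanned fluorescence was regression-normalized.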
# [2] = system: RARg:RXRa (NR concentration 270 nM, RXRa partner concentration 90 nM)
# Method in brief: as §1
# [3] = system: RARg homodimer (NR concentration 270 nM)
# Method in brief: as §1
# [4] = system: RXRa DBDmut IVT, anti-RXR (DBD mutation: RXRa K156A/R161A, NR concentration 90 nM)
# Method in brief: as §1
# [5] = system: RXRa homodimer (NR concentration 180 nM)
# Method in brief: as §1
# [6] = system: THRa:RXRa (NR concentration 90 nM, RXRa partner concentration 90 nM)
# Method in brief: as §1
# [7] = system: THRa homodimer (NR concentration 90 nM)
# Method in brief: as §1
# [8] = system: VDR homodimer (NR concentration 270 nM)
# Method in brief: as §1
Sequence,PBM binding z-score [1],PBM binding z-score [2],PBM binding z-score [3],PBM binding z-score [4],PBM binding z-score [5],PBM binding z-score [6],PBM binding z-score [7],PBM binding z-score [8]
TCTTGTAGATCAAAAGGAGGTTAAGAAAGATCGA,0.201,0.79,0.0979,0.622,1.17,1.09,-0.613,0.16
CCTTACGGGTCAAGGTCATAGCACGGGTGGTACG,4.87,6.23,6.45,2.02,7.01,4.18,3.42,3.71
GGAACGAGGGCAAGTTGATTGCAGAGTTTGATGG,1.5,1.62,2.18,2.56,0.967,1.38,-0.0249,2.02
CCTGCTAGGTCCTGGTCAGCTAATCTACAGTATG,0.0603,-0.177,-0.17,-0.107,-0.298,-0.0341,-0.199,-0.989
GCTGGCAGGCCATTTGGGTCACTCAATGACGGGC,1.88,0.91,1.54,-0.405,0.855,1.86,0.617,0.646
CCTGCTAGGTCATGGTCAGCTCATCTACAGTATG,3.46,3.88,4.57,1.95,2.65,3.24,1.26,0.458
CAAACTAGTTCACCGGAAGGTCAAAGTCCGCATG,4.92,6.9,4.99,2.8,4.73,3.73,1.72,3.2
GCGACTGGGGCAAAGCAGGTTATCATAAGGTTGG,0.97,0.559,0.655,-0.0158,0.368,2.9,0.0261,-0.46
ACAGACAGGTGAGTGAAGGTAACTCGGCTGGACG,0.0831,0.0852,0.044,-0.351,0.256,1.38,-0.708,-0.648
ATCGAAAGGTAGTGAGGTGAGTATACAGAAAGGC,0.406,0.407,0.62,-0.693,0.164,1.5,0.917,-0.237
GGAACAAGGGCAAGTTGATAGCAGAGTTTGATGG,1.92,1.5,2.02,1.47,0.773,1.14,0.372,1.27
AGAACGACGGCACGCTGAGTTGATAGCAGAGTAG,-0.983,-0.171,-0.213,-0.569,-0.1,-0.601,-1.14,-0.198
TAGCCTAGGTCGTGCGGGCCAGTATAGTGTCGGC,0.429,0.705,0.719,-0.774,0.344,0.675,-0.487,-0.502
CCTAGTTGGTCAAGAGGTCACACACCGGATATGA,5.08,6.18,5.31,1.37,6.37,4.15,2.75,3.07
ATATGTAGGTTACATCCGGGTCATTCAGGCTATG,3.04,3.77,2.17,1.01,3.39,3.75,2.57,2.83
GCTACTAGTTGAAAGGGCAACCGAATGATTCTCG,2.01,1.33,1.35,0.375,1.33,0.651,-0.134,0.214
CCTAGTTGGTCAGGAGGTCACACGCCGGATATGA,4.02,4.96,4.34,0.884,4.77,3.41,2.31,2.95
CCGACTGGGGCATAAGGATACCATAAGCCAGCCC,-0.129,-0.00817,0.301,-0.682,0.0556,0.92,0.5,-0.401
CAGCCTAGGTCAGGGCCAGTCTAGGAGGAACGTT,2.6,2.83,3.7,-0.45,1.5,1.98,0.28,-0.275

Sequence,PBM binding z-score [1],PBM binding z-score [2],PBM binding z-score [3],PBM binding z-score [4],PBM binding z-score [5],PBM binding z-score [6],PBM binding z-score [7],PBM binding z-score [8]
ACAGACAGGTCAGTGAAGGTAACTCAGCTGGACG,2.48,3.33,4.21,0.616,2.23,3.86,-0.151,-0.256
ATCGAAAGTTCGTGAGGTGAGTATACAGAAAGGC,1.8,2.22,1.86,2.13,1.78,2.23,1.23,1.22
TCTTGTAGATCAGCAGATTAAGAAAGCTGGCCAA,-0.767,-0.275,-0.543,0.615,-0.121,-0.329,-0.892,-0.178
AGTCGAAGTTCAGGACGAGGTAACGTAAAGCACG,1.36,2.55,1.89,1.42,1.28,3.25,1.62,0.996
AATACAGGGTCACTACGCCAGAGTAGGTACGAAT,3.19,5.26,4.83,3.03,5.7,3.5,1.33,3.21
TCATATAGGTAATGCAGGTGAAAGTCGGCATCTA,0.531,0.489,0.438,1.04,0.993,1.1,0.297,0.176
AGTCAAAGTTCACTAGGGAACGTAAGATTCAGCT,3.65,4.75,5.65,4.23,3.67,2.05,-0.852,3.23
CGTCCCAGGTCATAGGAGGTCAGTGAAGACAGAT,4.84,5.47,5.84,2.74,4.75,4.89,3.13,3.59
GGAACGAGGACAAGTTGATAGCAGAGTTTGATGG,0.51,0.796,1.26,1.62,0.0511,2.53,1.58,0.892
GGAACGAGGGCAAGTCGATAGCAGAGTTTGATGG,1.18,1.36,2,1.89,0.701,0.983,-0.0774,1.08
TTACCAAGGTGAGCTGAGGTCGTTGCTCCAACTC,1.57,0.912,0.763,0.505,1.26,4.78,2.1,1.93
GCTAGTTGGTCAGTAAAAGGTCACAGACCGGTCG,5.24,5.64,5.2,0.262,5.7,3.79,1.68,1.13
ATTTCTAGGTAAAGTTCAGTGAAAGATCGATAGA,2.55,2.02,2.7,1.59,1.44,1.48,0.574,2.39
GCCAGTTGGTCAGTAAAAGGTCACACACCGGTCG,5.25,5.38,4.92,0.354,5.25,3.38,1.65,1.83
ATCTCTAGGTAAAAATAGTTCAGTGAATGCAAAT,1.13,1.01,0.9,0.16,0.292,0.72,0.138,0.549
ATCGAAAGATCGACGAGGTGAGTATACACCGTTT,-0.514,0.223,0.471,-0.641,0.512,1.14,0.311,-0.18
GATACAAGGTCAAGGCCAGAGTACGCGTATTGAT,4.63,5.82,6.11,2.63,5.5,3.88,2.35,2.41
ATCTCTATGTAACAAGTTCAGTGAAAGAGAGGAC,1.49,0.833,1.3,0.923,0.533,0.782,0.323,2.17
TCAGACAGGTGAAGGCAACTCAGGTACGCAGTCG,0.466,0.17,0.317,0.993,0.955,0.99,-0.0896,-0.101

Sequence,PBM binding z-score [1],PBM binding z-score [2],PBM binding z-score [3],PBM binding z-score [4],PBM binding z-score [5],PBM binding z-score [6],PBM binding z-score [7],PBM binding z-score [8]
CCGACTGGGGCAGAGAGGTTACCATACCATCCGG,1.54,1.33,1.2,-0.642,1.23,1.02,-0.309,0.35
ATCTCTAGGTAAAGTTCACTGAAAGATCGATAGA,3.34,3.14,3.42,2.2,2.82,1.95,0.46,3.79
TTACCAAGGTGAAAGGACGTTGATGCACGCCTTG,0.523,0.792,0.651,-0.0859,0.819,1.36,0.386,-0.00942
ACTCGGAGGACAAAGGACAGAGCTACGCCAGTGA,1.11,1,1.64,0.398,0.0489,0.569,-0.18,-0.184
ACTAATAGTTGAGACGAGGGCAACCGATAGGTTG,1.37,0.936,1.15,0.345,0.834,3.43,0.12,0.709
ACAGACAGGTTAGTGAAGGTAACTCAGCTGGACG,0.435,0.363,0.773,-0.188,0.511,2.2,-0.138,-0.0977
TCATATAGGTAGACAGGTGAAAGTCCGTAAGTTA,0.985,0.378,0.361,1.68,0.907,0.763,0.486,0.286
ATTTACGGGTCAACGAGGTTATAGCACGCGTATA,3.79,6.1,5.62,2.5,6.99,4.19,1.43,4.5
AAATGTAGGTTATCGGGTCATTCAGTTTGCGCAT,3.09,3.27,2.33,1.88,3.42,3.41,2.84,4
GCGAATGGGGCAAAGCAGGTTACCATAAGGTTGG,1.06,0.565,0.52,-0.201,0.442,3.12,0.0667,-0.552
CCTACTGGGCCATTCAGAGGTCATTGACCATATG,4.16,4.57,3.23,0.945,3.98,3.28,1.45,3.34
GCTGCTGGGTCAGGTTGGTCAGCTAACGGGTACG,2.57,1.94,2.78,-0.0156,0.839,1.21,0.312,0.573
AATACAGGGTCACTAGGCGAGAGTAGGTACGAAT,3.24,5.21,5.18,2.87,5.73,3.48,1.41,2.82
GCTGCTAGGTCAACTTATGGTCAGCTAAAGCTCG,3.76,5.26,5.44,1.75,3.1,3.33,1.45,0.364
CCTACTGGACCATTCAGAGGTCATTGATCATATG,4.13,3.53,2.94,1.51,3.99,3.04,2.32,4
ATCGAAAGGTCGTGAGGTGAGTGTACAGAAAGGC,3.06,4.52,4.11,1.26,5.06,3.48,1.71,1.41
GCAGACAGGTAAAACGCAGGTAACTCAGGGTGGC,0.258,-0.164,-0.43,-0.576,0.223,0.964,-0.354,-0.545
CCTTACGGGTCACTGACAGGTTATGGCATTTGGA,3.41,5.79,4.82,1.85,5.22,2.9,0.174,0.887
AGAACGAGGGCACGCTGAGTTGATGGCAGAGTAG,1.37,2.06,2.33,1.76,1.53,1.89,0.0857,1.71
